# Sampled rows, rich in hits. Any-hit rate of the full collection: about 15%.
# DT40 TDP1 CPT: qHTS for Inhibitors of human tyrosyl-DNA phosphodiesterase 1 (TDP1): qHTS in cells in presence of CPT. chicken DT40 Tdp1-/-;hTDP1 cells + 20 nM CPT, ATP luminescence, 48 h. Potency, µM (highest dose often 46.2 µM), inactives show at the highest dose activity change, negative = growth inhibition, usual class: inhibitors. 420,000 compounds, 12% hits. AID 686979, 2013; further: nearly all actives have a fitted effect of over 55% in size
#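 Chicken DT40 Tdp1-/- cells complemented with human TDP1, 400 cells/well, exposed to compounds plus 20 nM camptothecin for at least 48 h at 37 C; viability read as ATP content by CellTiter-Glo luminescence.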
# DT40 TDP1 no CPT: qHTS for Inhibitors of human tyrosyl-DNA phosphodiesterase 1 (TDP1): qHTS in cells in absence of CPT | 420,000 compounds, 15% hits | Potency, µM (highest dose often 46.2 µM), for the others: at the top dose activity change, negative = growth inhibition, usual class: inhibitors | AID 686978, 2013 | DT40 Tdp1-/- hTDP1 cells, no CPT, ATP luminescence, 48 h; further: nearly all actives have a fitted effect of over 55% in size
#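 Compound effects on proliferation are scored in DT40 Tdp1-/-;hTDP1 cells in the absence of CPT. ATP levels (CellTiter-Glo luminescence) are recorded after a ≥48 hr, 37 °C incubation.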
# Gal4-VP16 FLuc: VP16 counterscreen qHTS for inhibitors of ROR gamma transcriptional activity. Potency, µM (titrated, usually from 53.6 µM), inactives show top-dose activity, negative = inhibition, actives largely listed as inhibitors. 310,000 compounds, 3.5% hits. Drosophila S2 Gal4-VP16 UAS-luciferase, luminescence, 20 h;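 further: Gal4-VP16 expression switched on by copper sulfate through the metallothionein promoter; nearly all actives have a fitted effect of over 50% in size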
# ELG1 repair inh: qHTS screen for small molecules that inhibit ELG1-dependent DNA repair in human embryonic kidney (HEK293T) cells expressing luciferase-tagged ELG1; 330,000 compounds, 2.3% hits; AID 504467, 2011; HEK293T ELG1-luciferase reporter, luminescence, 16 h; DNA damage induced by 5-fluorouridine; Potency, µM (titrated, usually from 46.1 µM), inactives show at the highest dose activity change, negative = inhibition, hits mostly inhibitors; further: nearly all actives have a fitted effect of over 55% in size
#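 HEK293T cells expressing luciferase-tagged ELG1 (2,000/well) received 5-Fluorouridine plus compound or DMSO for 16 hr at 37 °C. Luciferase was read by ONE-Glo luminescence after 30 min at room temperature.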
# RORgamma inh: qHTS for inhibitors of ROR gamma transcriptional activity. 310,000 compounds, 5.4% hits. Potency, µM (highest dose often 53.6 µM), for the others: at the highest dose activity change, negative = inhibition, actives largely listed as inhibitors. Drosophila S2 Gal4-RORgamma UAS-luciferase reporter, 20 h. Nuclear receptor ROR-gamma (Mus musculus), P51450; further: nearly all actives have a fitted effect of over 60% in size
# Target sequence (P51450 whole entry, looked up, the tested form may be a part): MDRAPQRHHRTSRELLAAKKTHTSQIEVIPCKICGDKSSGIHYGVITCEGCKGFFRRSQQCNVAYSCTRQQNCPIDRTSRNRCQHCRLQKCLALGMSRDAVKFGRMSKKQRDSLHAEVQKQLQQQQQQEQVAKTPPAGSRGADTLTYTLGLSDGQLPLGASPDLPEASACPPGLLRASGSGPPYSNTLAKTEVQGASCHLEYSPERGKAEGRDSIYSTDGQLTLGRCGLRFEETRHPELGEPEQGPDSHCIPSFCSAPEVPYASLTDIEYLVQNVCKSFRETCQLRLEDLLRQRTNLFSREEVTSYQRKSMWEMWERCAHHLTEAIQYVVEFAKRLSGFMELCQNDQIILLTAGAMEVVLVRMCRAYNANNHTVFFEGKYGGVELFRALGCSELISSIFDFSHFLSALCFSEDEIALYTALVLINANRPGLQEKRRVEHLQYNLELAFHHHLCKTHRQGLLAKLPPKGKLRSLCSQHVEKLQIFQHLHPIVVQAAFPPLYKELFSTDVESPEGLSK
#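 Stably transfected Drosophila Schneider cells are the test system, with ROR gamma fused to Gal4 and luciferase under UAS control; luminescence is read after 20 hr of 700 uM copper sulfate induction at ambient temperature.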
# 12-LOX inh: Primary qHTS assay for inhibitors of human arachidonate 12S-lipoxygenase (ALOX12): Round 2 | Polyunsaturated fatty acid lipoxygenase ALOX12 (Homo sapiens), P18054 | Potency, µM (top dose mostly 108 µM), for inactives: at the highest dose activity change, negative = inhibition, usual class: inhibitors | purified 12hLO, xylenol orange hydroperoxide absorbance | 580,000 compounds, 1.1% hits
#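 Purified human 12hLO (150 nM final) in 25 mM Hepes, 0.01% Triton X-100, pH 7.0 was preincubated 15 min at room temperature with compound. Then 40 uM arachidonic acid was added, 30 min. Hydroperoxide was read by Fe-XO absorbance ratio 573/405 nm.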
# * = called active by the depositor; ? = inconclusive; · = not tested or not shown; [ ] = remark or other dose. The call rests on the fitted dose curve; in most records, active means well fitted curve in the direction sought with a large enough effect; inconclusive means small, poorly fitted or top-dose-only effect, or another doubt; inactive means no such curve, though single readings can be large; an effect the other way counts as inactive or inconclusive. On the % scale 0 is the no-effect control and ±100 the full control effect; potency means the concentration at half of the fitted maximal effect.
SMILES,DT40 TDP1 CPT,DT40 TDP1 no CPT,Gal4-VP16 FLuc,ELG1 repair inh,RORgamma inh,12-LOX inh
CCOc1ccccc1NC(=O)c1ccc(NC(=O)C2CCCO2)cc1 (configuration not stated),-1.4%,-15.2%,0.2%,-9.7%,-4.0%,-0.2%
Cc1ccc2nc(N(CCCN(C)C)C(=O)c3ccc(Br)s3)sc2c1,?,23.1µM*,-10.4%,25.5%,10.5%,?
CC(C)OCc1cc(CN2CCN(c3ccccc3)CC2)c(O)c2ncccc12,4.61µM*,3.26µM*,·,·,·,?
COC(=O)c1c(NC(=O)CCCOc2cccc(C)c2)sc2c1C(C(=O)OC)CC2 (configuration not stated),16.4µM*,14.6µM*,·,·,·,-4.7%
COc1cc(C2C3=C(COC3=O)Oc3cc4c(cc32)OCO4)cc(OC)c1O (configuration not stated),0.146µM*,0.651µM*,·,·,·,-45.7%
CC(C)Cn1c(N)c(C(=O)COC(=O)c2cccc(Cl)c2)c(=O)n(C)c1=O,0.3%,?,-6.6%,20.6µM*,20.9%,?
COc1cccc(C(=O)NCC2(c3ccccc3)CCCC2)c1OC,18.4µM*,9.2µM*,-7.4%,-14.7%,11.9%,0.1%
COc1ccc(C2(C(=O)N3C[C@@H](Oc4cccnc4)C[C@H]3C(=O)NC3CC3)CC2)cc1,·,·,·,·,·,34.3%
Cc1ccc(NC(=S)Nc2ccc3nc(-c4ccccn4)c(-c4ccccn4)nc3c2)cc1C,25.9µM*,?,?,-11.8%,14.1µM*,·
COc1cccc(CC(=O)N2CCCN(c3cc(-c4ccc(Br)cc4)[nH]n3)CC2)c1,·,·,·,·,·,-19.3%
Cc1nc2c3ccccc3nc(NNC(=O)CCC(=O)N3CCCC(C)C3)n2n1 (configuration not stated),-1.2%,-16.8%,8.0%,9.8%,2.3%,22.5%
CCOC(=O)c1oc2ccccc2c1NC(=O)c1cccc(OC)c1,13µM*,18.4µM*,-1.6%,?,21.6%,-7.3%
COc1cc(C2NCC(c3ccc(Cl)cc3Cl)c3c2[nH]c2ccccc32)cc(OC)c1OC (configuration not stated),?,18.4µM*,-19.1%,0.6%,?,28.2µM*
CN(Cc1cnn(C)c1)C(=O)C1C2C(=O)N(Cc3ccc(F)cc3)C[C@@]23C=C[C@@H]1O3 (some centres not stated),·,·,·,·,·,7.1%
Cc1cccc(OCC(=O)Nc2ccc(-c3nc4ccc(C)cc4o3)cc2)c1,·,·,·,·,·,-32.8%
COc1ccc(S(=O)(=O)N(C)Cc2cnn(C)c2)cc1OC,·,·,·,·,·,33.2%
CC(C)Cn1c(/C=C/c2ccco2)nc2ccccc21,?,?,?,13.4%,11.2µM*,?
O=C(OCc1ccccc1)N1CCCN(c2cc(C3CC(O)C3)ncn2)CC1 (configuration not stated),·,·,·,·,·,69.1%
CN(C)S(=O)(=O)c1cccc(C(=O)OCc2nc3ccccc3o2)c1,·,·,·,·,·,13.9%
NC(N)=NCCN1CCN(Cc2ccccc2)CC1,·,·,·,·,·,34.4%
O=C(Nc1cccc2cnccc12)c1cccc(S(=O)(=O)N2CCCCCC2)c1,·,·,·,·,·,-5.1%
Cc1ccc(-c2cc(C(=O)NN=C3CCCC3)c3ccccc3n2)cc1,-23.8%,-28.5%,?,?,12.6µM*,0.0%[57.4 µM]
O=C(CSCc1ccccc1)NC1CCSC1=O (configuration not stated),3.9%,6.8%,10.4%,16.5%,13.7%,?
COCC(=O)Nc1ccc(-c2nc3ccccc3o2)cc1,·,·,·,·,·,-18.2%
O=C(Nc1ccc(N2CCN(C(=O)c3ccccc3)CC2)c(Cl)c1)c1ccco1,16.4µM*,13µM*,?,11.6µM*,-68.1%,4.7%
SMILES,DT40 TDP1 CPT,DT40 TDP1 no CPT,Gal4-VP16 FLuc,ELG1 repair inh,RORgamma inh,12-LOX inh
Cc1cc(Cl)ccc1S(=O)(=O)N1CCCC(Cn2c(C)nc3cccnc32)C1 (configuration not stated),·,·,·,·,·,39.3%
CCOc1ccc(NC(=O)c2c(NCc3ccc(C)o3)sc3c2CCC(C)C3)cc1 (configuration not stated),?,?,·,·,·,-0.3%
COc1ccc(C2N=C(c3ccccc3)C(C)(C)N2O)cc1OC (configuration not stated),?,?,-16.9%,-21.6%,10µM*,?
Cc1[nH]c2ccccc2c1CC#N,?,-11.4%,9.1%,14.8%,-0.9%,-16.0%
COc1cc2c(cc1OC)C(Cc1ccccc1[N+](=O)[O-])=NCC2,?,23.1µM*,·,·,·,?
Cc1occc1-c1nnc(SCC(=O)Nc2cccc(C(F)(F)F)c2)o1,·,·,·,·,·,-16.2%
COc1ccc2nc(C[C@@H]3C[C@@H](C(C)C)[C@H](CNCc4ccccn4)C=C3C)[nH]c2c1,·,·,·,·,·,35.6%[176 µM]
Nc1ccn(C2OC(COP(=O)(O)O)C(O)C2O)c(=O)n1 (configuration not stated),0.651µM*,1.16µM*,·,·,·,?
CC(=O)Nc1ccc(NC(=O)CC2SC(=O)N(CC(=O)c3ccccc3)C2=O)cc1 (configuration not stated),18.4µM*,20.6µM*,-16.2%,10.6%,15.5%,-44.0%
COc1ccc(C(C)C)cc1S(=O)(=O)NCc1ccccn1,-27.2%,-9.3%,-8.6%,0.1%,12.6µM*,-9.3%
CC(C)(C)NC(=S)NC(=O)C12CC3CCC(CC(C3)C1)C2,?,?,4.47µM*,14.2%,2.82µM*,22.4µM*
COc1ccccc1C(O)c1nc(Nc2ccncc2)n[nH]1 (configuration not stated),·,·,·,·,·,39.6%[176 µM]
CNC(=O)c1cccc(NC(=O)CSCc2csc(-c3ccccc3)n2)c1,·,·,·,·,·,-7.5%
O=C(CCCCn1c(=O)c2ccccc2n(Cc2ccc(F)cc2Cl)c1=O)NCc1ccco1,18.4µM*,14.6µM*,4.7%,?,-4.1%,-22.7%
CCCCn1c(C(C)NC(=O)CCC)nc2ccccc21 (configuration not stated),?,18.4µM*,18.5%,-6.5%,-42.1%,-0.8%
O=C(CSc1nnc(-c2ccco2)o1)c1ccc([N+](=O)[O-])cc1,-21.1%,-28.6%,0.891µM*,-1.0%,0.794µM*,21.6%
COc1ccc(C)cc1S(=O)(=O)NCc1ccccn1,0.6%,1.6%,·,·,·,?
COC(=O)c1ccc(N2CCN(C)CC2)c(NC(=O)c2cc3ccccc3o2)c1,20.6µM*,23.1µM*,8.4%,-14.6%,0.0%,-16.8%
S=c1[nH]nc(-c2ccccn2)n1/N=C/c1cccs1,-2.5%,-22.8%,4.1%,0.4%,-37.9%,-17.7%

# Assay outcomes: PubChem, National Center for Advancing Translational Sciences (NCATS)
